Most compounds without a hit are left out; they make up all but 13% or so of the library.
Pf growth 96h – P. falciparum growth inhibition at 96 hours; P. falciparum luciferase reporter growth, 96 h; Potency, µM (series often up to 28.7 µM), inactives show top-dose activity change, negative = inhibition, hits mostly inhibitors; 320,000 compounds, 6.9% hits; further: potency means the concentration at half of the fitted maximal effect
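Two-generation exposure (96 h) targets delayed-death phenotype. Reporter parasites carrying integrated firefly luciferase, in red cells at 2% hematocrit and 0.05% parasitemia final, kept at 37 C, 5% CO2; luminescence loss indicates inhibition.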
HCV inhibitor – inhibitors of hepatitis C virus infection; 340,000 compounds, 3.4% hits; AID 651820; Potency, µM (titrated, usually from 41.8 µM), for inactives: at the highest dose activity change, negative = inhibition, most hits filed as inhibitors; Huh7.5.1 HCVcc-Cre infection, luciferase reporter, 44 h; further: potency means the concentration at half of the fitted maximal effect
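Antiviral activity was scored by luciferase reporter output from cells infected with HCVcc-Cre (~0.5 moi) in presence of compound, 44 h infection period, cells seeded 1,000/well 4 h prior.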
HCMV antiviral – human cytomegalovirus inhibition | HFF cells, HCMV-luciferase reporter, 72 h; active compounds read low | activity change, negative = inhibition, % at 57.5 µM | 410,000 compounds, 4.5% hits | AID 1259415; in the data active means activity change below about -60%; inconclusive means no clear call, values can overlap the other calls; inactive means above about -39%
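Cell-based, HFFs, 1000 cells/well, 16 h 37C; cpds in DMSO + HCMV-luc, MOI 1 PFU/cell; 72 h 37C; OneGlo luminescence after 5 min RT; norm. to buffer vs Salinomycin 10uM.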
Pf growth 48h – inhibits P. falciparum growth in the first generation, 48 h. AID 504832. 310,000 compounds, 5.9% hits. Potency, µM (titrated, usually from 28.7 µM), without a hit: top-dose activity change, negative = inhibition, usual class: inhibitors. P. falciparum luciferase growth in erythrocytes, 48 h; further: potency means the concentration at half of the fitted maximal effect
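Cell-based growth assay: transgenic P. falciparum expressing firefly luciferase, cultured in red cells within RPMI 1640 containing 0.5% w/v Albumax, 24 mM bicarbonate and gentamycin. A drop in luciferase activity indicates inhibition.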
* = called active by the depositor; ? = inconclusive; · = no result shown; ! = not confirmed by another sample. Unless noted, the call rests on the fitted dose curve; in most records, active means well fitted inhibition curve with a large enough effect; inconclusive means small, poorly fitted or top-dose-only effect, or another doubt; inactive means no such curve, though single readings can be large or run the other way. On the % scale 0 is the no-effect control and ±100 the full control effect.

SMILES	Pf growth 96h	HCV inhibitor	HCMV antiviral	Pf growth 48h
O=C(CCn1cnc2ccccc2c1=O)Nc1nc(-c2ccc(Br)cc2)cs1	9.3µM*	15%	-8	-5%
O=C(Cn1ccn(-c2ccc(F)cc2)c(=O)c1=O)Nc1ccccc1C(F)(F)F	·	·	-30	·
Cc1nn(-c2ccccc2)c(N)c1N=Nc1ccccc1	1%	?	46	167%
O=c1oc2ccc3ccccc3c2cc1-c1nnc(Nc2cccc(C(F)(F)F)c2)s1	·	·	0	·
Cc1ccc(S(=O)(=O)Cn2nnnc2C(c2ccc(F)cc2)N2CCCCC2)cc1 (centres undefined)	-11%	-24%	6	?
O=C(NCc1ccccc1)[C@H]1[C@H](CO)[C@H]2Cn3c(cccc3=O)[C@H]2N1Cc1ccccc1F	·	·	-5	·
CCCOc1ccc(CNC(=O)c2ccc3c(c2)N(Cc2ccccc2)CCS3)cc1	·	·	-31	·
CCC1Sc2ccc(S(=O)(=O)N3CCN(c4ccccc4)CC3)cc2NC1=O (centres undefined)	10µM*	?	0	?
O=C(O)[C@@H](O)[C@@H](O)[C@H](O)C(=O)CO	12%	·	·	-1%
N#Cc1ccc(NC(=O)COCc2cc(-c3ccc(F)cc3)on2)cc1	·	·	-2	·
Cc1ccccc1NS(=O)(=O)c1ccc(F)cc1	-25%	10%	84	25%
Cc1nn(CCO)c2ncc(C(=O)c3cc(F)ccc3O)cc12	0%	-6%	-11	20%
Cc1ccc(-n2nc3c(N4CCC(C(=O)NCCc5cccs5)CC4)nnc(C)c3c2C)cc1	10%	?	-83*	?
CCN(CC)CCC(c1ccc(N(C)C)cc1)c1c(OC)cc(OC)c2ccc(=O)oc12 (centres undefined)	?	-3%	2	12µM*
O=C(CN1CCN(Cc2ccccc2Cl)C1=O)NCc1ccco1	3.3µM*	-24%	41	6%
Cc1ccc(-n2ncc3c(NC4CCCC4)ncnc32)cc1	·	·	-25	·
CC(Oc1ccc(Br)cc1)C(=O)N(Cc1nc(-c2ccccc2)no1)C(C)C (centres undefined)	·	·	-70*	·
CCN1CCN(C(c2ccc(SC)cc2)c2c(O)cc(C)n(Cc3ccco3)c2=O)CC1 (centres undefined)	·	·	5	·
CCCCNS(=O)(=O)c1ccc(NC(=O)c2c(-c3ccccc3Cl)noc2C)cc1	5.2µM*	·	·	·
NS(=O)(=O)c1ccc(CCNCc2cc(Br)ccc2OCc2ccccc2)cc1	-18%	11µM*	-66*	13µM*
COc1ccccc1-c1nc(C#N)c(N2CCC(Cc3ccccc3)CC2)o1	10%	?	-3	?
COc1cc(/C=C(\C#N)c2ccccn2)ccc1OCc1ccccc1	?	?	-27	9.3µM*
CCCCCNC(=O)c1cc2c(=O)n3ccccc3nc2n1C	·	·	40	·
N#C/C(=C\c1c(F)cccc1Cl)c1nn(-c2ccccc2)c(-n2cccc2)c1C#N	?	-25%	?	12µM*
CCn1cc(C(=O)N[C@H](C)c2ccccc2)c(=O)c2cc(F)c(N3CCN(C)CC3)cc21	12µM*	?	23	·
SMILES	Pf growth 96h	HCV inhibitor	HCMV antiviral	Pf growth 48h
Cc1cc(C(=O)CN2C(=O)NC3(CCCc4ccccc43)C2=O)c(C)n1Cc1ccccc1 (centres undefined)	1.2µM*	?	26	·
COc1cccc(NC(=O)CN(C)CC(=O)NCc2ccc(F)cc2)c1	·	5%	?	·
O=C1NN(c2ccc(F)cc2)C(=O)/C1=C\C=C\c1ccco1	1.7µM*	6%	-30	-1%
Cc1cc(N2CCC(C(=O)Nc3ccc(F)cc3)CC2)nc(-c2ccccc2)n1	·	?	-4	-15%
O=S1(=O)c2cc(Cl)ccc2N2CCC[C@@H]2CN1Cc1ccc(Cl)c(Cl)c1	·	·	2	·
COc1cc(Nc2nccc3[nH]c(-c4cccc(C(F)(F)F)c4)nc23)cc(OC)c1OC	·	·	7	·
COc1ccccc1CNC(=O)CC1N=C2c3ccccc3N=C(SCC(=O)Nc3ccc(F)cc3)N2C1=O (centres undefined)	·	·	35	·
Cc1cc(C)c(S(=O)(=O)Nc2cc(SCC(=O)O)c(O)c3ccccc23)cc1C	2.6µM*	?	·	10µM*
COc1ccc(-c2nn(-c3cccc([N+](=O)[O-])c3)c3c2cnc2cc4c(cc23)OCO4)cc1	·	·	2	·
Cc1ccc(Cn2c(=O)c3cccnc3n(CC(=O)Nc3cc(Cl)ccc3C)c2=O)cc1	·	·	7	·
CCCN(CCC)CCCNC(=O)c1cc2c(-c3ccc(OC)c(OC)c3)nn(C)c2s1	1%	?	-20	2.1µM*
O=C(C1CCN(S(=O)(=O)c2ccc3c(c2)OCCO3)CC1)N1CCc2ccccc21	10µM*	?	?	?
C=CCN1C(=O)C(O)(CC(=O)c2ccc(OC)cc2OC)c2cc(Br)ccc21 (centres undefined)	-1%	-12%	-28	12µM*
CSc1nc(Oc2ccc3ccccc3c2)c2ccccc2n1	?	?	-5	10µM*
CC(C(=O)NCC1CCCCC1)N1CCN(S(=O)(=O)c2cccs2)CC1 (centres undefined)	?	2%	-29	9.3µM*
COc1ccccc1NC(=O)CN1CCN(CC(=O)Nc2ccc(OCc3ccccc3)cc2)CC1	-18%	6%	?	?
COc1ccc(OC)c(C(=O)N2CCC(C(=O)c3ccc(F)cc3)CC2)c1	9.3µM*	-5%	24	-16%
COc1ccc(/C=N/NC(=O)c2cccnc2)cc1CN1CCc2ccccc2C1	10µM*	?	-20	10µM*
CCCC(=O)NC(c1ccc(C(C)C)cc1)c1ccc2cccnc2c1O (centres undefined)	15µM*	1.8µM*	-98*	1.5µM*
O=C(N[C@H]1CC[C@@]23CCCN2C(=O)CCC[C@H]3[C@H]1Cc1ccccc1)c1cccc(C(F)(F)F)c1	·	·	-1	·
COc1ccccc1CNC(=O)CCCCn1c(=O)c2ccccc2n(CC(=O)Nc2c(C)cc(C)cc2C)c1=O	·	·	-1	·
Cc1ccc(SCCN2CCN(CCc3ccccc3)CCC2=O)cc1	40%	2.2µM*	17	42%
O=C(NCCS(=O)(=O)NCc1ccccc1)c1ccc2c(c1)OCO2	-22%	6%	-3	46%
CCN(CC)S(=O)(=O)c1ccc2[nH]cc(C(=O)NC3CC3)c(=O)c2c1	0.47µM*	-11%	-21	-7%
Cc1ccnc(Nc2nc(-c3ccc(F)cc3)cs2)c1	?	?	33	0%
SMILES	Pf growth 96h	HCV inhibitor	HCMV antiviral	Pf growth 48h
O=C(N/N=C/c1ccc(-c2ccccc2[N+](=O)[O-])o1)c1cncc(Br)c1	14%	-16%	?	2%
CCCNC(=O)c1cc2c(c(-c3cccc(-c4ccc(F)cc4)c3)n1)[C@H](CCO)N(S(=O)C(C)(C)C)C2 (some centres undefined)	·	·	-16	·
COc1ccc(NC(=O)Cn2c(=O)n(-c3ccc(Cl)cc3)c(=O)c3c(C)c(C(=O)N(C)C)sc32)cc1Cl	·	·	24	·
Cc1ccc(-n2c(SCC(=O)Nc3cccc(S(=O)(=O)NC4=NCCCCC4)c3)nc3ccccc3c2=O)cc1	3.7µM*	?	-66*	?
COc1ccc(Cl)cc1NC(=O)N1CCC(CN2CCCCCC2)CC1	·	·	-1	·
CCCCCCCNC(=O)C1(CC2CC(c3ccc(Cl)cc3)=NO2)CCNCC1 (centres undefined)	6.6µM*	9%	-100*	-77%
O=C(NCc1cccc(C(F)(F)F)c1)c1ccc2sc([C@H]3C[C@H](O)[C@@H](CO)O3)nc2c1	·	·	16	·

High-throughput results as filed in PubChem.
